Compound activity from PubChem.
Shown are actives, neighbours in structure and some others; about 3% of the full set was active somewhere.
TRPM1 prom inh = inhibitors of MITF-dependent TRPM1 promoter reporter, primary screen, cell-based, SK-MEL-5, single point, luciferase; SK-MEL-5 TRPM1 promoter luciferase, 24 h; inhibition, % at 12.5 µM; AID 488899, 2010; actives 0.83% (n = 330,000);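 active = mean inhibition across replicates of 60% or more, whatever share of single replicates reaches that level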
KKLEB tox = cytotoxicity in KKLEB CF airway cells, primary screen, cytotoxicity control for CF NF-kB inhibitor project, cell-based, uHTS, fluorescence assay plates; AID 602141, 2011; actives 0.36% (n = 360,000); KKLEB CF airway cells viability, ATPlite luminescence, overnight; hits give low values; cells stimulated with P. aeruginosa culture filtrate; activity change (cytotoxicity), % at 5 µM;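 active = corrected activity change at or below -50% at 5 µM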
LMP1 NFkB inh = EBV LMP1-driven NF-kappaB luciferase reporter inhibitors, primary screen, cell-based, luminescence, single point. actives 0.69% (n = 350,000). AID 504558, 2011. inhibition, % at 12.5 µM. LMP1-induced NF-kappaB luciferase reporter cells; in the data active = inhibition above about 41%;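 also: 0% = neutral control wells and 100% = reference inhibitor control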
Peg3 promoter = Peg3 promoter-driven luciferase inhibitors, primary screen, cell-based, HeLa, luciferase luminescence; HeLa PEG-Prom luciferase reporter, overnight; inhibition, % at 20 µM; actives 1.7% (n = 360,000); AID 588405, 2011;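 active = inhibition of at least 50% at 20 µM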
CF NFkB inh = inhibitors of PAF-induced NF-kB signaling, primary screen, cell-based, GFP fluorescence, uHTS | KKLEB NF-kB-GFP reporter, GFP fluorescence overnight | inhibition, % at 5 µM | actives 0.86% (n = 360,000);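 active = at least 50% inhibition at 5 µM, scaled per plate between neutral and stimulator controls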;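 also: PAF is a Pseudomonas aeruginosa culture filtrate used as stimulus; plate controls were PAF-stimulated DMSO wells for no effect and unstimulated DMSO wells for full effect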
HIF-2a inh = HIF-2a reporter inhibitors, primary screen, luminescence, 786-0 RCC cells | inhibition, % at 18.8 µM | actives 0.72% (n = 360,000) | 786-0 RCC cells HIF-2a reporter, luciferase luminescence, overnight | AID 624352, 2012;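 active = inhibition of the luminescence signal of 40% or more relative to plate controls, in a single-dose primary screen at 18.75 µM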
CF NFkB inh conf = inhibitors of PAF-induced NF-kB signaling, retest, confirmation, cell-based, GFP fluorescence, single concentration; shares compounds with CF NFkB inh; KKLEB CF airway cells, overnight; inhibition, % at 5 µM; actives 64% (n = 1,300); in the data active = inhibition above about 40%;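 also: stimulus PAF is a Pseudomonas aeruginosa filtrate and not platelet activating factor; plate controls were DMSO wells with stimulus for no effect and unstimulated DMSO wells for full effect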
Active calls of the source: *; nt = no result given.

SMILES	TRPM1 prom inh	KKLEB tox	LMP1 NFkB inh	Peg3 promoter	CF NFkB inh	HIF-2a inh	CF NFkB inh conf
Cn1nccc1C(=O)Nc1cc(Cl)ccc1Cl	nt	12	nt	-6	70*	14	38
CCOc1ccc(/C=C2/SC(=S)N(CCC(=O)Nc3ccc(C(=O)O)cc3)C2=O)cc1	-51	8	-8	-19	14	-80	nt
CC(C)(C)NC(=O)C1C(c2ccccc2)=Nc2ccccc2N1C(=O)c1ccc(C(F)(F)F)cc1 (configuration not stated)	nt	nt	nt	nt	nt	-58	nt
CC(/C=N/n1c(-c2cccnc2)n[nH]c1=S)=C\c1ccccc1	-8	14	4	8	12	-7	nt
CC1(C)COC(/C=C/c2cccc([N+](=O)[O-])c2)=N1	33	-14	-12	-29	52*	-35	39
O=C(Nc1ccc(Oc2ccccc2)cc1)c1ccc2sc([C@H]3C[C@H](O)[C@@H](CO)O3)nc2c1	nt	6	nt	-27	54*	-97	46*
Cc1ccc(C)c(C(O)c2ncc(-c3ccccc3F)[nH]2)c1 (configuration not stated)	nt	-7	nt	-13	2	-27	nt
COc1ccc(Cc2ccccc2C(=O)O)cc1	1	7	-51	5	-15	1	nt
Cc1cccn2c(CNCC3(c4ccccc4)CCCC3)c(C(=O)N3CCOCC3)nc12	-1	-28	19	47	59*	13	6
O=C(O)COc1ccccc1/C=C1\C(=O)Nc2ccc(Br)cc21	19	-9	-2	1	17	19	nt
CCCn1c(-c2nonc2N)nc2ccccc21	-11	-28	9	8	66*	7	61*
O=C(NCC(c1ccc(F)cc1)N1CCOCC1)c1ccc([N+](=O)[O-])o1 (configuration not stated)	42	-1	-13	18	64*	9	26
C[C@@H]1C[C@H]2[C@@H]3CCC4=CC(=O)C=C[C@]4(C)[C@@]3(Cl)[C@@H](O)C[C@]2(C)[C@@]1(OC(=O)c1ccco1)C(=O)CCl	2	22	5	68*	89*	25	29
COc1ccc(NC(=O)Nc2nnc(-c3ccccc3SCc3ccccc3)s2)cc1	-9	-35	-1	-2	50*	17	21
COc1ccc(/C=N/NC(=O)c2[nH]c3ccc(Br)cc3c2-c2ccccc2)cc1	68*	-33	13	-10	81*	26	81*
Cc1ccc(N=Cc2cc3c(cc2O)OC(N)=C(C#N)C3c2ccccc2)cc1 (configuration not stated)	42	18	7	-8	54*	35	74*
CS(=O)(=O)c1ncc(Cl)c(C(=O)Nc2ccc(N3CCOCC3)cc2)n1	92*	-28	35	104*	92*	15	79*
COc1cccc(C(NC(C)=O)c2nc(-c3cccs3)cs2)c1 (configuration not stated)	nt	10	nt	-15	-22	-25	nt
CN(C)C(=O)c1ccc(NC(=O)c2cccc(-n3cnnn3)c2)cc1	nt	-10	8	11	1	16	nt
CCCCN=C1NN=C(c2ccc3c(c2)OCCO3)CS1	16	-1	20	-95	-2	-59	nt
CC1CCN(CC2C(=O)O[C@@H]3C[C@@]4(C)CCC[C@H](C)C4=C[C@H]23)CC(C)(C)C1 (some centres not stated)	74*	-21	9	-17	84*	-16	34
CCC(=O)Nc1ccc2c(c1)OC[C@@H](C)N(Cc1ccccc1F)C[C@@H](C)[C@@H](OC)CN(C)C2=O	nt	nt	nt	nt	nt	0	nt
NC(=O)c1sc2nc3c(c(-c4ccco4)c2c1N)CCCC3	-12	-11	18	11	65*	22	80*
Cc1cc(N2CCN(C(C(=O)NC3CCCC3)c3ccc(F)cc3)CC2)c2ccccc2n1 (configuration not stated)	nt	nt	nt	nt	nt	-7	nt
